# Sampled rows, rich in hits. Any-hit rate of the full collection: about 11%.
# RORg inh = blocks mouse ROR gamma transcriptional activity; P51450; Drosophila S2 Gal4-RORgamma UAS-luciferase reporter, 20 h; Potency, µM (doses to about 53.6 µM), for inactives: at the top dose activity change, negative = inhibition, hits mostly inhibitors; hit rate 5.4% among 310,000; AID 2551; also: potency is read from the fitted curve at half-maximal effect; % is scaled to controls: 0 for no effect and ±100 for the full control effect; nearly all actives have a fitted effect of over 60% in size
# Target sequence (P51450 whole entry, looked up, the tested form may be a part): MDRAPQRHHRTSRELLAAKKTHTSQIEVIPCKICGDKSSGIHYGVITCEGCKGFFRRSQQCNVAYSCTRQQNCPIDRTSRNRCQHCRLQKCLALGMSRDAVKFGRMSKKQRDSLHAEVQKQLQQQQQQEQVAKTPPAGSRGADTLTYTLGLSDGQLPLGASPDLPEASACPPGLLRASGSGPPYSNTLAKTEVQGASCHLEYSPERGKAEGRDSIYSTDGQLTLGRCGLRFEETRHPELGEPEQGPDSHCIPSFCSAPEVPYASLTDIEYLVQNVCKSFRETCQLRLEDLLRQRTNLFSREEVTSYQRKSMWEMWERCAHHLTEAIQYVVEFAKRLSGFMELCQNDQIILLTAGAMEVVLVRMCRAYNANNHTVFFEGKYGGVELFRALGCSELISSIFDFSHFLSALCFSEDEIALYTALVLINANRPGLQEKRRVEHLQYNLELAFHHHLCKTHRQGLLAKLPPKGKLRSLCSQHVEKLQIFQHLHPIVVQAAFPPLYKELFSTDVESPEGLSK
#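 A Gal4/UAS one-hybrid system in insect cells: metallothionein-promoter Gal4–ROR gamma fusion plus Photinus luciferase reporter. Copper sulfate 700 uM final, 20 hr ambient incubation, luminescent detection after 10 min with reagent.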
# MCF10A rerep = inducers of DNA re-replication in MCF 10A breast cells; MCF 10A DNA re-replication, Hoechst nuclear intensity, 48 h; Potency, µM (series often up to 46.1 µM), for inactives: at the highest dose activity, positive = re-replication, actives largely listed as activators; hit rate 2.9% among 350,000; also: potency is read from the fitted curve at half-maximal effect; % of control where 0% means no effect; nearly all actives have a fitted effect of over 50% in size
# IL1B secr inh = blocks inflammasome-driven IL-1 beta release; hit rate 4.7% among 360,000; AID 743279; activity change, % at 57.5 µM; THP-1 LPS/ATP IL-1B secretion, AlphaLISA, 16 h; hits give low values; in the data active = activity change below about -50%; inconclusive = mostly about -30% to -49%; also: % is scaled to controls: 0 for no effect and ±100 for the full control effect
#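 THP-1 cells pretreated 1 hr with compounds (up to 57.5 uM final), then stimulated with LPS (250 ng/mL final) plus ATP (1.25 mM final); secreted IL-1B measured by AlphaLISA after 16 hr, decreased signal indicating inhibition.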
# SW480 rerep = induces DNA re-replication in SW480 colon adenocarcinoma cells; SW480 DNA re-replication, Hoechst DNA content imaging, 48 h; Potency, µM (highest dose often 46.1 µM), for inactives: at the highest dose re-replication activation, actives largely listed as activators; hit rate 1.8% among 340,000; AID 624297; also: potency is read from the fitted curve at half-maximal effect; % of control where 0% means no effect; nearly all actives have a fitted effect of over 55% in size
#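 Image-based read-out: total Hoechst fluorescence of nuclei (405 nm excitation, 500-530 nm emission), with hits raising the fraction of high-intensity nuclei. SW480 colon cells incubated 48 hr with compounds at 37 C.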
# Gal4-VP16 FLuc = Gal4-VP16 reporter inhibition counter-screen; hit rate 3.5% among 310,000; AID 2546; Potency, µM (doses to about 53.6 µM), inactives show at the top dose activity, negative = inhibition, most hits filed as inhibitors; Drosophila S2 Gal4-VP16 UAS-luciferase, luminescence, 20 h;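 also: Gal4-VP16 expression switched on by copper sulfate through the metallothionein promoter; potency is read from the fitted curve at half-maximal effect; % is scaled to controls: 0 for no effect and ±100 for the full control effect; nearly all actives have a fitted effect of over 50% in size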
# An asterisk follows results filed as active; ? = inconclusive; . = not tested or not shown; [ ] = dose if it differs, or a comment. Unless noted, calls follow the shape of the dose curve; as a rule, active = well fitted curve in the direction sought with a large enough effect; inconclusive = small, poorly fitted or top-dose-only effect, or another doubt; inactive = no such curve, though single readings can be large; an effect the other way counts as inactive or inconclusive.
SMILES,RORg inh,MCF10A rerep,IL1B secr inh,SW480 rerep,Gal4-VP16 FLuc
NS(=O)(=O)c1ccc(N2N=C(c3ccccc3)CC2c2cccc(F)c2)cc1 (stereo unspecified),38%,2.6µM*,?,4.1µM*,-14%
COCCNC(=O)Cc1c(C)c2c(cc(C)c3c(C)coc32)oc1=O,-25%,-3%,-4,11%,-1%
O=C1NC(=S)S/C1=C\c1cccc([N+](=O)[O-])c1,.,18µM*,22,?,.
CC1(C)Cc2ccccc2C2=NNC(=O)C2=N1,?,?,-100*,8.2µM*,?
CC(C)(c1ccccc1)c1ccc(OCC(O)CN2CCCC2)cc1 (stereo unspecified),?,?,-67*,16µM*,-7%
COCC1C2CC[C@H]3C(OCc4ccc(F)cc4C(F)(F)F)OC[C@]4(C)[C@H]3C2=C(CN4C(=O)OC(C)(C)C)[C@H](C)C1COC (stereo partly specified),0%,.,.,.,6%
CC1=C2C3OC(=O)C(C)C3CCC2(C)C=C(Br)C1=O (stereo unspecified),.,.,-13,.,.
COC(=O)C(Cc1c[nH]c2ccccc12)NC(=O)c1ccc2nc[nH]c2c1 (stereo unspecified),.,1%,-68*,3%,.
Cn1c2ccccc2c2c(C(=O)N3CCN(c4ccccn4)CC3)cn(C3CCCC3)c(=O)c21,-11%,4%,-59*,-7%,-19%
O=C(COC(=O)Cc1ccc(S(=O)(=O)N2CCOCC2)s1)Nc1ccccc1,.,3%,?,1%,.
COc1ccc(C2=Nn3c(nnc3-c3cc(OC)cc(OC)c3)SC2)cc1,-8%,.,.,.,-24%
Cc1cccc(C(=O)NC(=S)N2CCc3ccccc3C2)c1,1.4µM*,5%,-7,-693%,3.5µM*
O=C(O)c1ccc2c3n(nc2c1)-c1ccc(Cl)cc1CO3,7.1µM*,7%,22,-12%,3.2µM*
COc1ccc2nc(C(c3ccc(C)cc3)n3c(-c4ccccc4Br)nc4ccccc43)[nH]c2c1 (stereo unspecified),.,.,-17,.,.
Cc1ccc(-c2cc(C(=O)OCC(=O)N(C)C3CCS(=O)(=O)C3)c3ccccc3n2)c(C)c1 (stereo unspecified),-10%,12%,18,0%,-13%
CC1=C(C(=O)Nc2ccccc2C(=O)N2CCC(C)CC2)SCCO1,-14%,-1%,-8,?,-2%
CCCCCCCCCCCCCCC(C(=O)OC)C(O)(CC(=O)OC)C(=O)OC (stereo unspecified),-29%,.,.,.,-5%
COC1=CC(=O)OC(c2cccc(C(F)(F)F)c2)C1 (stereo unspecified),.,.,-8,.,.
COC(=O)[C@@H]1C[C@H]1[C@@H](NC(C)=O)c1ccccc1,17%,.,.,.,-6%
CCOC(=O)CNC(=O)O[C@@H]1Cc2cc(OC)ccc2O[C@H]1c1cccc(OC)c1,3%,.,.,.,9%
COc1ccc(OCCn2cc(/C(N)=N/O)c3ccccc32)cc1,?,4%,-57*,-3%,-17%
O=C(Cc1ccc(NC(=O)C2CCN(C(=O)C3CC3)CC2)cc1)Nc1cccc(C(=O)N2CCCCC2)c1,.,19%,0,0%[9.22 µM],.
CCCN1C(=O)c2ccc(C(=O)Nc3cc(C)on3)cc2C1=O,3%,-1%,-8,2%,-3%[0.365 µM]
CCCCC/C=C\C\C=C/C=C/C=C/[C@@H](SCC(NC(=O)CCC(N)C(=O)O)C(=O)NCC(=O)O)[C@@H](O)CCCC(=O)O (stereo partly specified),18%,.,.,.,7%
COC(=O)C1=C[C@@H](C(=O)OC)C2C3=C(C(=O)C24CCCCC4)[C@H](C)n2c(=O)n(-c4ccccc4)c(=O)n2[C@@H]3C1 (stereo partly specified),-28%,1%,-5,-55%[9.22 µM],-7%
SMILES,RORg inh,MCF10A rerep,IL1B secr inh,SW480 rerep,Gal4-VP16 FLuc
CCc1ccc(N2CC(C(=O)OCC(=O)Nc3ccc(C(C)=O)cc3)CC2=O)cc1 (stereo unspecified),.,1%,2,-15%,.
CCc1cc(C(=O)N2CCCC(C(=O)c3ccc(Oc4ccccc4)cc3)C2)n(C)n1 (stereo unspecified),?,2%,-61*,?,-13%
O=C(Nc1cc(F)cc(F)c1)c1ccc(NCCCN2CCCCCC2)c([N+](=O)[O-])c1,-2%,13%,-76*,?,-6%
Cc1cccc(-n2c(C)n[nH]c2=S)c1,11µM*,-11%,15,2%,-10%
COc1ccc(C(=O)NC(C(=O)NCc2ccccc2OC)C(C)C)cc1 (stereo unspecified),0%,0.92µM*,-14,-44%,0%
C[C@@H]1CN([C@H](C)CO)C(=O)c2cccc(NS(=O)(=O)c3ccccc3)c2O[C@H]1CN(C)C,.,-41%,35,-4%,.
COc1ccc(S(=O)(=O)N2CCCCCC2)cc1C(=O)N1CCCCC1,1.4µM*,2%,0,-1%,?
